Data published in PubChem BioAssay (EPA / NIEHS).
“And” between values parts separate entries of the source, which are not always exact repeats. Equal entries are not always repeated. Some structures have more than one record in an assay (separate samples or runs), and their calls can disagree. The source made the active and inactive calls. The calls were made as follows: active = hit-call score of the fitted dose curve at least 0.9, where 1 is the maximum; inactive = score below 0.9.

These compounds were tested on MicroRNA 122 (MIR122), gene 406906 (assay: LTEA_HepaRG_MIR122: Life Technologies and Expression Analysis (LTEA) Assay for MicroRNA 122 (MIR122) using HepaRG (AID 2283516; also: the transcript read is the microRNA miR-122)). Settings: mRNA level, 48 h; actives raise or lower the signal.
Experimental: LTEA_HepaRG is a cell based, multiplexed-readout assay that uses HepaRG, a human liver cell line, with measurements taken at 48 hours after chemical dosing on a 96-well plate.LTEA_HepaRG_MIR122 is one of 102 assay component(s) measured in the LTEA HepaRG cell culture assay. It is a marker of MicroRNA.Data from the assay component LTEA_HepaRG_MIR122 was analyzed into 1 endpoint. This assay endpoint, LTEA_HepaRG_MIR122, was analyzed with bidirectional fitting relative to DMSO as the negative control and baseline of activity. Using a type of inducible reporter, measures of mRNA induction for gain or loss-of-signal activity can be used to understand regulation of transcription factor activity. To generalize the intended target to other relatable targets, this assay endpoint is annotated to the microrna intended target family, where the subfamily is post-transcriptional regulation.
A total of 1060 chemcials from the ToxCast library were tested in eight-point concentration-response experiments. Cell culture and cytotoxicity assays were conducted at Thermo Fisher Scientific's Custom Services facility (Madison, WI). A single lot of human HepaRG cells (Thermo Fisher Scientific, Frederick, MD) was used for the cell culture experiments. 96-well format collagen type I coated plates of human HepaRG cells were prepared using established methods. Briefly, cryopreserved HepaRG cells were thawed, plated at a density of approximately 100,000 cells/well in HepaRG Thaw, Plate, and General Purpose media (HPRG770, Thermo Fisher Scientific), and incubated for 48 hours. 0.5% DMSO was selected as vehicle control to balance the requisite need of DMSO in HepaRG cultures to maintain differentiation (for example, baseline metabolism, proportions of hepatocytes vs. cholangiocytes), while enabling further hepatic receptor pathway activation (for example, PXR and CAR) in response to chemical exposure. 48 hours after plating, the culture medium was replaced with HepaRG Serum-Free Incudtion Media. Cells were exposed to each test chemical in duplicate and maintained in CO2 incubators for another 48 hours. Chemical plates were thawed to room temperature and 200x concentrations of treatment groups were prepared. 8-point conentration-reponse curves were made with the highest exposure at 100 uM, followed by half-log dilutions, all in 0.5% DMSO. Each test plate contained variouse controls, induction positive controls (1mM phenobarbital), cytotoxicity positive controls ([…] aflatoxin B1), vehicle controls (0.5% DMSO), and total lysis controls (0.5% DMSO). Cell morphology images were taken using an Essen IncuCyte FLR automated microscope, with six 96-well plates imaged in about 24 minutes. Images were captured and exported and JPEG files. Spent culture media was transfered to black-well plates for the LDH assay, and remaining media was sorted at -80 C for later use. Cells were treated with RLT buffer and frozen until shipped for gene expression analysis. Total RNA was isolated from the cell suspension in 75 uL of Buffer RLT (Qiagen, Germantown, MD 20874) by Quintiles/Expression Analysis (Durham, NC) using a custom isolation procedure. Total RNA from each plate well was transferred to a preamplification plate. Fluidigm's 96.96 Dynamic ArrayTM (Fluidigm, Amsterdam, the Netherlands) technology was used for gene expression analyses by quantitative reverse transcription polymerase chain reaction (qRT-PCR, performed by Quintiles/Expression Analysis, Durham, NC)89. Standard TaqManTM Assays (Applied Biosystems/ThermoFisher Scientific, Foster City, CA) were used to assess the expression of 93 genes selected based on their selectivity and sensitivity to important hepatic receptors known to be modulated by environmental chemicals; importance in human hepatocyte functionality; and hepatotoxicity. […]

Row | Compound | outcome | AC50
1 | CCOC(=O)CC(SP(=S)(OC)OC)C(=O)OCC (stereo not given) | inactive | 
2 | CNC(=O)ON=CC(C)(C)SC | inactive | 
3 | CC(Oc1ccc(Cl)cc1Cl)C(=O)O (stereo not given) | inactive | 
4 | Cc1cc(Cl)ccc1OCC(=O)O | inactive | 
5 | CCCN(CCC)c1c([N+](=O)[O-])cc(S(N)(=O)=O)cc1[N+](=O)[O-] | inactive | 95.7 µM (active)
6 | CO/C=C(/C(=O)OC)c1ccccc1Oc1cc(Oc2ccccc2C#N)ncn1 |  | 72 µM (active) and 83.7 µM (active) and 74.3 µM (active)
7 | COc1ccc(C(c2ccc(OC)cc2)C(Cl)(Cl)Cl)cc1 |  | 79.4 µM (active)
8 | C#CCOS(=O)OC1CCCCC1Oc1ccc(C(C)(C)C)cc1 (stereo not given) |  | 28.2 µM (active)
9 | COC(=O)C=C(C)OP(=O)(OC)OC | inactive | 
10 | Cc1ccc(-c2c(Cl)nc(C#N)n2S(=O)(=O)N(C)C)cc1 |  | 10.2 µM (active)
11 | CC1=C(C(=O)Nc2ccccc2)SCCO1 | inactive | 
12 | COC(=O)c1ccccc1C(=O)OC | inactive | 
13 | C=CCC1=C(C)[C@@H](OC(=O)[C@@H]2[C@@H](C=C(C)C)C2(C)C)CC1=O | inactive | 
14 | COC(=O)C(C)Oc1ccc(Oc2ccc(Cl)cc2Cl)cc1 (stereo not given) | inactive | 
15 | Cc1c(F)c(F)c(COC(=O)C2C(/C=C(\Cl)C(F)(F)F)C2(C)C)c(F)c1F (stereo not given) | inactive | 
16 | CNC(=S)S | inactive | 
17 | COc1nc(NC(C)C)nc(NC(C)C)n1 | inactive | 
18 | CCNc1nc(Cl)nc(NC(C)C)n1 | inactive | 
19 | COC(=O)N(OC)c1ccccc1COc1ccn(-c2ccc(Cl)cc2)n1 |  | 76.1 µM (active)

Row | Compound | outcome | AC50
20 | CC(C)(C)c1ccc(CSc2cnn(C(C)(C)C)c(=O)c2Cl)cc1 |  | 22.8 µM (active)
21 | CON(C)C(=O)Nc1ccc(Cl)c(Cl)c1 | inactive | 
22 | C=CCC1=C(C)C(OC(=O)C2C(C=C(C)C)C2(C)C)CC1=O (stereo not given) | inactive | 90.8 µM (active) and 22.5 µM (active)
23 | CC(C)C1(C)N=C(c2nc3ccccc3cc2C(=O)O)NC1=O (stereo not given) | inactive | 
24 | CC1COC(Cn2cncn2)(c2ccc(Oc3ccc(Cl)cc3)cc2Cl)O1 (stereo not given) |  | 12.6 µM (active)
25 | OC(c1ccc(Cl)cc1)(c1cncnc1)c1ccccc1Cl (stereo not given) |  | 73.2 µM (active)
26 | Fc1ccc(Oc2ccnc3cc(Cl)cc(Cl)c23)cc1 | inactive | 
27 | N#Cc1nn(-c2c(Cl)cc(C(F)(F)F)cc2Cl)c(N)c1S(=O)C(F)(F)F (stereo not given) |  | 59.2 µM (active)
28 | COP(=S)(OC)Oc1nc(Cl)c(Cl)cc1Cl | inactive | 
29 | CCCCNC(=O)OCC#CI | inactive | 
30 | CCOc1cc(Oc2ccc(C(F)(F)F)cc2Cl)ccc1[N+](=O)[O-] |  | 37 µM (active)
31 | N#Cc1cc(Br)c(O)c(Br)c1 |  | 14.2 µM (active)
32 | O=C(O)COc1nc(Cl)c(Cl)cc1Cl | inactive | 
33 | N#CC(CCc1ccc(Cl)cc1)(Cn1cncn1)c1ccccc1 (stereo not given) |  | 66 µM (active)
34 | CCc1nn(C)c(C(=O)NCc2ccc(C(C)(C)C)cc2)c1Cl |  | 1.85 µM (active)
35 | Oc1ccccc1-c1ccccc1 | inactive | 
36 | O=C(O)c1nc(Cl)ccc1Cl | inactive | 
37 | CCCC1COC(Cn2cncn2)(c2ccc(Cl)cc2Cl)O1 (stereo not given) |  | 49.5 µM (active)
38 | CCOC(=O)C(Cl)Cc1cc(-n2nc(C)n(C(F)F)c2=O)c(F)cc1Cl (stereo not given) | inactive | 
